High-throughput results deposited in PubChem by several laboratories.
Rows were chosen to be rich in hits. Some 4.4% of all compounds tested hit in one or more screens of this group.
Cav3 T inh = inhibitors of human Cav3.2 T-type calcium channel; hit rate 4% among 100,000; O95180; Cav3.2-expressing cells, Fluo-4 calcium fluorescence FDSS; stronger effect = lower value; B-score at 10 µM;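 active = single-dose well whose peak fluorescence ratio is a statistical outlier from its plate by either plate-standardised score or position-corrected B-score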
Target sequence (O95180 whole entry, looked up): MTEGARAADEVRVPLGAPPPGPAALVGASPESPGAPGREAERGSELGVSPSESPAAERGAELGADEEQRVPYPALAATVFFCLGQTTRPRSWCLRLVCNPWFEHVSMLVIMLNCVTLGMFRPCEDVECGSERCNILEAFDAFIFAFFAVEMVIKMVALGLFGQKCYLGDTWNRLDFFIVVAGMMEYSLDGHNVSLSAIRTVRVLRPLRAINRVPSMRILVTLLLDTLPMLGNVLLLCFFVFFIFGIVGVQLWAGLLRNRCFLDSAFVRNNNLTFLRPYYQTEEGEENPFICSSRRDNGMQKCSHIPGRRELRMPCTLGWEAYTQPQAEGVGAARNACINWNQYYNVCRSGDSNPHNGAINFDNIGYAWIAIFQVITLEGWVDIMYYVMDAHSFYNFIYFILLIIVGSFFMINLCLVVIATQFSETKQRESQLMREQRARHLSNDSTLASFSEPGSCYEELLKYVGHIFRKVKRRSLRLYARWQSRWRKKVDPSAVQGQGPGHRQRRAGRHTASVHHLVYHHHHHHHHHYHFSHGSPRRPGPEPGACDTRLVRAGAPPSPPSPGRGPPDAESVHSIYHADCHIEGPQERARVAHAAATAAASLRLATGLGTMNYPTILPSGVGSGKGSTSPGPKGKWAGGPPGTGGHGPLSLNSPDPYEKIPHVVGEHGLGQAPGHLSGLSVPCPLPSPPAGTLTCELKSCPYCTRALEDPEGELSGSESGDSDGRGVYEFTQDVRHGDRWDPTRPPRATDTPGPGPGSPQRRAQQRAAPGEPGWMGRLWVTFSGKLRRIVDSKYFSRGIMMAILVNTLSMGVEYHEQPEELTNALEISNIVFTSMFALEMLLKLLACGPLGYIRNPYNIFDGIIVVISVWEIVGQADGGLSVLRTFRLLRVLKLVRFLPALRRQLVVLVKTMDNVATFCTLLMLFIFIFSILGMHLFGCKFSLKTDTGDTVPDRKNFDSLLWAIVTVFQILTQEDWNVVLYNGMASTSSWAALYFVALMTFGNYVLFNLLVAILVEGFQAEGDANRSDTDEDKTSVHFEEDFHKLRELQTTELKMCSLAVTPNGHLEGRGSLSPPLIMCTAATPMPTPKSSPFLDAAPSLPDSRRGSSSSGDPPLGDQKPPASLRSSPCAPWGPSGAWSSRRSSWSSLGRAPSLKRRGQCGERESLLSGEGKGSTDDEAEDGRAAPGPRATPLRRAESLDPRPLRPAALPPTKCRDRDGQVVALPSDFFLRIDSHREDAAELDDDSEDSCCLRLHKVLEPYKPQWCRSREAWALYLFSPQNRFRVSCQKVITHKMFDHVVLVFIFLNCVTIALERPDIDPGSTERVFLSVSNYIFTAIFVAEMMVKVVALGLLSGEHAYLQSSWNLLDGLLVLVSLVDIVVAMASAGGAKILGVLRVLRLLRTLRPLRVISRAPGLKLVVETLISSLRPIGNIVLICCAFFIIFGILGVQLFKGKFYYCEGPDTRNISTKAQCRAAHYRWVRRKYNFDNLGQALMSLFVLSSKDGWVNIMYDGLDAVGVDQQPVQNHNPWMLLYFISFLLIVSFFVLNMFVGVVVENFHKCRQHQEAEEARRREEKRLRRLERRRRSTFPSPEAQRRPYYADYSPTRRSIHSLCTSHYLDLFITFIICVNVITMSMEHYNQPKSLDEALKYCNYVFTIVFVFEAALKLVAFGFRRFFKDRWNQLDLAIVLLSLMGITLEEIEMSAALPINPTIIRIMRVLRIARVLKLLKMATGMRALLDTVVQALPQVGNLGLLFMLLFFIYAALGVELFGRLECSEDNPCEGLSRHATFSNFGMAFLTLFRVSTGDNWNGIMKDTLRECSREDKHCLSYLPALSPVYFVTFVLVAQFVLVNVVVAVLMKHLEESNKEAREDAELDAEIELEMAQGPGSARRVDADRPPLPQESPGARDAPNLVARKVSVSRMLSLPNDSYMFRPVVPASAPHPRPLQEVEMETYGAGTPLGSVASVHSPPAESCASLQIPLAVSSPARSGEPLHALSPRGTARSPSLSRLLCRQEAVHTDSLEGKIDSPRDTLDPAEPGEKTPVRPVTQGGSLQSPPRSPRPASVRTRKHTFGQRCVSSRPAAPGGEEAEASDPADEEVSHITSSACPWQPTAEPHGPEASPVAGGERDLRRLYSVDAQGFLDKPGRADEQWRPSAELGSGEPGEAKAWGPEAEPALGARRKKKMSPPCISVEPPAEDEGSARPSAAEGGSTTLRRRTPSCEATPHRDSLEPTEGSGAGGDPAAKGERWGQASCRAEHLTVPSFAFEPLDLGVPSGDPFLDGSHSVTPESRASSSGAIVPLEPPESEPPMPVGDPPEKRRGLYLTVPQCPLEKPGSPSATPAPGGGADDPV
NFkB transloc pot = enhances IL-1B driven NFkB nuclear translocation; activation, % at 2 µM; hit rate 0.3% among 94,000; AID 819; HUVEC IL-1B NFkB p65 nuclear translocation imaging;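 active = activation above 40%, about the mean plus 3 SD, also judged a hit on visual image review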;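 also: percent activation is computed from the nuclear over cytoplasmic p65 intensity ratio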
NFkB transloc inh = blocks IL-1B driven NFkB nuclear translocation in HUVEC cells; HUVEC IL-1B NFkB p65 nuclear translocation imaging; inhibition, % at 2 µM; hit rate 0.43% among 94,000;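 active = inhibition above about 30% together with a positive call from visual inspection of the well image, limit read from the data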;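 also: nuclear over cytoplasmic p65 intensity ratio measured by imaging; 0% = IL-1B stimulated DMSO wells and 100% = unstimulated DMSO wells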
IL1B cytotox = toxic to HUVEC cells under IL-1B stimulation; cell count reduction, % at 2 µM; HUVEC cell count loss, Hoechst imaging, IL-1B stimulated; hit rate 0.41% among 94,000; AID 845;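 active = cell count reduction more than 3 SD above the screen-wide mean, cut at about 70% in these data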;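 also: normalized per plate to untreated control cells as the no-loss baseline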
Active calls of the source: *; ? = inconclusive; · = no result shown.

SMILES	Cav3 T inh	NFkB transloc pot	NFkB transloc inh	IL1B cytotox
O=C(CCCn1c(=S)[nH]c2cc3c(cc2c1=O)OCO3)N1CCc2ccccc2C1	-2.1	-4	4	-22
COc1ccccc1N1CCN(C(c2ccccc2Cl)c2nnnn2C(C)(C)C)CC1 (stereo not drawn)	-6.8*	1	-1	18
CCOC(=O)C1CCN(C(=O)C2CCCCC2)CC1	0.74	?	-40	-6
COc1cccc(C2NC(=O)N(CCCC(=O)O)C(C)=C2C(=O)OCc2ccccc2)c1 (stereo not drawn)	0.89	·	·	·
Cc1csc(NC(=O)Cc2coc3cc(C)c(C(C)C)cc23)n1	-6.1*	12	-12	21
O=C(Cn1cc(CCO)nn1)N1CCNCC1	0.63	·	·	·
Cc1ccccc1C(C(=O)NCc1ccco1)N(CC1CCCO1)C(=O)Cn1nnc2ccccc21 (stereo not drawn)	-3.8*	-4	4	-7
Cc1cc(C)cc(-n2c(C)cc(/C=N/NC(=O)c3cccc([N+](=O)[O-])c3C)c2C)c1	-2.5	20	-20	-6
O=C1Nc2cc(Cl)ccc2C1(N1CCNCC1)C(F)(F)F (stereo not drawn)	0.41	2	-2	-37
CCn1c(NCc2cccs2)nc2ccccc21	0.032	-7	7	87*
COCCNC(=O)c1ccc2c(c1)S(=O)(=O)c1ccccc1C2=O	0.68	·	·	·
Cc1cccc(N2CCN(C(c3cccs3)c3nnnn3C(C)(C)C)CC2)c1C (stereo not drawn)	-6.4*	13	-13	8
Cc1cc(C)nc(N(C#N)Cc2cccc3ccccc23)n1	-5.2*	6	-6	7
O=C(NCc1ccc2c(c1)OCO2)C1CC(c2cccc(Br)c2)=NO1 (stereo not drawn)	-9.1*	-1	1	-12
O=C(Nc1ccc2c(c1)OCCO2)c1cc2sccc2n1Cc1ccc(F)cc1	-1.9	-4	4	-5
CC(=O)c1sc(NC(=O)C2(F)C(F)(F)C(F)(F)C(F)(F)C(F)(F)C2(F)F)nc1C	-4*	·	·	·
O=C(CCc1nc2cccnc2n1Cc1ccccc1)NCCc1ccc(Cl)cc1	-7.2*	-1	1	-11
Cc1ccc(CN(CC(=O)N/N=C/c2ccccc2[N+](=O)[O-])S(=O)(=O)c2ccc(C)cc2)cc1	-4*	11	-11	-15
O=C(Nc1ccc(S(=O)(=O)N2CCc3ccccc3C2)cc1)C1CCCO1 (stereo not drawn)	-3.9*	-9	9	-14
CCC1CCCCN1C(=O)CSc1nnc(-c2cccs2)o1 (stereo not drawn)	0.11	-97	97*	86*
CCCCc1c(O)nc(SCC(=O)Nc2ccc3c(c2)CCC3)[nH]c1=O	-5.7*	·	·	·
CSc1ccccc1-n1nnnc1SCC(=O)Nc1cc(C)ccc1C	-2.8	11	-11	4
Cc1occc1-c1nnc(SCC(=O)Nc2ccc(F)cc2)n1Cc1ccccc1	-6.2*	35	-35	-26
CC1(C)C(=O)Nc2ccccc2N1C(=O)COC(=O)C1CCCCC1	-5.6*	13	-13	8
O=C(NCc1ccco1)c1ccccc1NS(=O)(=O)c1ccc(Cl)s1	-7.4*	-1	1	16
SMILES	Cav3 T inh	NFkB transloc pot	NFkB transloc inh	IL1B cytotox
Cc1ccc(SCCNC(=O)c2ccccc2)cc1	-0.45	0	0	-29
CCCCn1nnnc1NCc1cccc(OC)c1OC	-0.17	114*	-114	-7
CCOc1ccc(S(=O)(=O)N/N=C2/CC(c3ccccc3)Oc3ccccc32)cc1 (stereo not drawn)	-7.1*	-8	8	12
COc1ccccc1N1CCN(C(c2ccc(Cl)cc2)c2nnnn2C(C)(C)C)CC1 (stereo not drawn)	-3.8	12	-12	-5
COc1ccc(OCCN2C(=O)NC(C)(c3ccc(C)cc3)C2=O)cc1 (stereo not drawn)	-1.8	23	-23	22
CCOC(=O)C1=NNC(C(=O)c2ccc(OC)cc2)C1c1ccccc1 (stereo not drawn)	-0.63	-6	6	-5
COc1ccc2oc(=O)c(C(=O)Oc3ccc(NC(C)=O)cc3)cc2c1	0.019	9	-8	26
Cc1ccc(/C(O)=C2/C(=O)C(=O)OC2c2ccc(Cl)cc2)cc1 (stereo not drawn)	-2.5	6	-6	5
CCCCn1c(NC(=O)c2ccccc2Cl)c(C#N)c2nc3ccccc3nc21	-8.8*	35	-35	-2
O=C(NC(Cc1ccccc1)C(=O)O)/C(=C\c1ccc(F)cc1)NC(=O)c1ccccc1 (stereo not drawn)	-0.59	-6	6	-3
COc1ccc(OC)c(S(=O)(=O)N(C)CC(=O)N2CCN(c3ccccc3F)CC2)c1	0.49	37	-37	-12
